Calls of active or inactive are those of the source. The calls were made as follows: active = hit-call score of the fitted dose curve at least 0.9, where 1 is the maximum; inactive = score below 0.9.
test: ATG_CMV_CIS: Attagene CIS-FACTORIAL HepG2 Assay for human CMV (Internal Marker) (AID 2282928); settings: HepG2 CMV promoter reporter, transcription factor profiling; actives raise or lower the signal;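 also: endpoint acts as a background internal control marker rather than a target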
Description: ATG_CIS is a cell-based, multiplexed-readout assay that uses HepG2, a human liver cell line, with measurements taken at 24 hours after chemical dosing in a 24-well plate.ATG_CMV_CIS is one of 52 assay component(s) measured or calculated from the ATG_CIS assay. It is designed to make measurements of mRNA induction, a form of inducible reporter, as detected with fluorescence intensity signals by Reverse transcription polymerase chain reaction (RT-PCR) and Capillary electrophoresis technology.Data from the assay component ATG_CMV_CIS was analyzed into 1 assay endpoint. This assay endpoint, ATG_CMV_CIS, was analyzed with bidirectional fitting relative to DMSO as the negative control and baseline of activity. Using a type of inducible reporter, measures of mRNA for gain or loss-of-signal activity can be used to understand the background control at the transcription factor-level as they relate to the gene . Furthermore, this assay endpoint can be referred to as a secondary readout, because this assay has produced multiple assay endpoints where this one serves a background control function. To generalize the intended target to other relatable targets, this assay endpoint is annotated to the background measurement intended target family, where the subfamily is internal marker.
Human liver HepG2 cells are transiently transfected with multiple reporter transcription units (MRTUs) in 6-well plates using FuGene 6 reagent (Roche; 3 ml FuGene/1 mg DNA). The MRTU constructs are regulated by a cis-regulating element (promoter). […] A major difference between the CIS and TRANS system is that in CIS activities of endogenous TFs are measured, whereas the TRANS assay evaluates changes in activities of exogenous, chimeric NR-Gal4 proteins. […] At the end of 24 hour incubation, total RNA was isolated using TriZol reagent (Invitrogen). The isolated RNA is then reverse-transcribed using oligo(dT) primer and Mo-MLV reverse transcriptase (Invitrogen) with DNAse I (Ambion) treatment for 30 min. The one-tenth of the produced cDNA was amplified by PCR using Taq DNA polymerase (Invitrogen) and two reporter sequence-specific primers. The PCR products were fluorescently labeled by primer extension with 6-arboxyfluorescein (6-FAM) 5'-labeled reporter sequence-specific primer (2 min at 95 C, 20 s at 68 C and 10 min at 72 C) and these products were digested with 5U of HpaI (New England Biolabs) for 2h at 37 C. The fragments were purified using Qiaquick PCR columns (Qiagen), analyzed on an ABI 3130xL genetic analyzer (Applied Biosystems) with peak positions identified by using a set of X-rhodamine (ROX)-labeled MapMarker1000 molecular weight standards (BioVentures). The raw capillary electrophoresis data was processed using Attagraph software (Attagene).

Question: With `ClC(Cl)(Cl)c1ccccc1` as the molecule, how does the outcome read?
Answer: The outcome was “inactive”.

Question: With `O=C(O)C(Cl)Cl` as the molecule, how does the outcome read?
Answer: The outcome was “inactive”.

Question: Which outcome does the source give for `O=P(Oc1ccccc1)(Oc1ccccc1)Oc1ccccc1` here?
Answer: The outcome was “inactive”.

Question: With `C=CC(=O)OCC(F)(F)C(F)F` as the molecule, how does the AC50 read?
Answer: Its AC50 is 150 µM (active).

Question: Which outcome does the source give for `O=C(O)C(F)(OC(F)(F)C(F)(F)C(F)(F)F)C(F)(F)F` (stereo not given) here?
Answer: Its outcome is “inactive”.

Question: Which outcome does the source give for `O=C(O)C=CC(F)(C(F)(F)F)C(F)(F)F` here?
Answer: The outcome was “inactive”.

Question: With `CC1=C(C(=O)Nc2ccccc2)S(=O)(=O)CCO1` as the molecule, how does the AC50 read?
Answer: Its AC50 is 45.4 µM (active).

Question: For `O=c1[nH]c2ccccc2c(=O)o1`, which outcome is on record?
Answer: The outcome was “inactive”.

Question: Which outcome does the source give for `Cc1ccc(N)cc1N` here?
Answer: The outcome was “inactive”.

Question: For `OCC(F)(F)OC(F)(F)C(F)(F)OC(F)(F)CO`, which outcome is on record?
Answer: The outcome was “inactive”.

Question: Which outcome does the source give for `c1cc2c3c(cccc3c1)CC2` here?
Answer: The outcome was “inactive”.

Question: Which outcome does the source give for `COCCOCCO` here?
Answer: The outcome was “inactive”.

Question: With `COC(N)=O` as the molecule, how does the outcome read?
Answer: The outcome was “inactive”.

Question: Which outcome does the source give for `CCN(CC)c1ccccc1` here?
Answer: Its outcome is “inactive”.

Question: For `c1nc[nH]n1`, which outcome is on record?
Answer: Its outcome is “inactive”.

Question: Which outcome does the source give for `CCCCc1ccccc1` here?
Answer: Its outcome is “inactive”.

Question: For `CCCCOCCOP(=O)(OCCOCCCC)OCCOCCCC`, which outcome is on record?
Answer: Its outcome is “inactive”.

Question: For `OCC(F)(F)OC(F)(F)C(F)(F)OC(F)(F)C(F)(F)OC(F)(F)F`, which outcome is on record?
Answer: Its outcome is “inactive”.

Question: With `CC(O)C#N` (stereo not given) as the molecule, how does the outcome read?
Answer: Its outcome is “inactive”.

Question: With `C=CC(=O)OCC(CC)(COC(=O)C=C)COC(=O)C=C` as the molecule, how does the AC50 read?
Answer: The AC50 was 12.1 µM (active).

Question: With `CSC(C)(C)C=NO` as the molecule, how does the outcome read?
Answer: The outcome was “inactive”.

Question: Which AC50 does the source give for `CCCCC(CC)COP(=O)(Oc1ccccc1)Oc1ccccc1` (stereo not given) here?
Answer: Its AC50 is 35.4 µM (active).

Question: With `CCCCCCCc1ccc(O)cc1` as the molecule, how does the outcome read?
Answer: Its outcome is “inactive”.

Question: Which outcome does the source give for `NC(=O)C(F)(F)C(F)(F)F` here?
Answer: Its outcome is “inactive”.

Question: Which outcome does the source give for `CC(Cl)CN(C)C` (stereo not given) here?
Answer: The outcome was “inactive”.

Question: For `CCOP(=S)(OCC)SCn1nnc2ccccc2c1=O`, which outcome is on record?
Answer: Its outcome is “inactive”.

Question: With `O=C(O)CF` as the molecule, how does the outcome read?
Answer: Its outcome is “inactive”.

Question: Which outcome does the source give for `N#Cc1cc([N+](=O)[O-])ccc1N` here?
Answer: The outcome was “inactive”.

Question: With `COP(N)(=S)OC` as the molecule, how does the outcome read?
Answer: Its outcome is “inactive”.

Question: Which outcome does the source give for `Oc1ccc(I)cc1` here?
Answer: Its outcome is “inactive”.

Question: With `CCN(CC)C1CCCCC1` as the molecule, how does the outcome read?
Answer: Its outcome is “inactive”.

Question: Which AC50 does the source give for `CC(C)(C)c1ccccc1OP(=O)(Oc1ccccc1)Oc1ccccc1` here?
Answer: The AC50 was 100 µM (active).

Question: Which outcome does the source give for `O=P(OCC(Br)CBr)(OCC(Br)CBr)OCC(Br)CBr` (stereo not given) here?
Answer: Its outcome is “inactive”.

Question: Which outcome does the source give for `CCNc1nc(Cl)nc(NC(C)(C)C)n1` here?
Answer: Its outcome is “inactive”.

Question: Which outcome does the source give for `CC(=O)CCc1ccc2c(c1)OCO2` here?
Answer: Its outcome is “inactive”.

Question: With `Nc1ccc([N+](=O)[O-])cc1Cl` as the molecule, how does the outcome read?
Answer: Its outcome is “inactive”.

Question: Which AC50 does the source give for `CC(C)Nc1ccc(Nc2ccccc2)cc1` here?
Answer: The AC50 was 60 µM (active).

Question: For `CCOP(=S)(Oc1ccc([N+](=O)[O-])cc1)c1ccccc1` (stereo not given), which outcome is on record?
Answer: The outcome was “inactive”.

Question: With `CC1(C)CN=C(NN=C(/C=C/c2ccc(C(F)(F)F)cc2)/C=C/c2ccc(C(F)(F)F)cc2)NC1` as the molecule, how does the outcome read?
Answer: The outcome was “inactive”.

Question: Which AC50 does the source give for `c1ccc2c(c1)Nc1ccccc1S2` here?
Answer: The AC50 was 21.3 µM (active).

From PubChem BioAssay (EPA / NIEHS)
